# About 13,000 (27%) of roughly 48,000 compounds showed an effect of 50% or more. This is one part of the list.
# System: Wolbachia pipientis
# Experiment: Anti-Wolbachia Cell-Based Screen
# Type: functional
# Parameters: scale not given: in the data most compounds retested in dose-response had high values
# Settings: 5 µM
row,Structure (SMILES),Percent Effect [%]
1,CN(CC(=O)N(C)C1CCCCC1)Cc1nc2c(cnn2C)c(=O)[nH]1,2.622
2,COc1ccc(C(NC(=O)c2cccc[n+]2[O-])C2CC2)cc1 (configuration not stated),3.052
3,Cc1c(C2N3C[C@]4(C(C)C)CN2C[C@](C(C)C)(C3)C4=O)[nH]c(=O)[nH]c1=O (some centres not stated),123.1
4,CN(Cc1ncnn1C)C(=O)CCCn1ccc2cc(Cl)ccc21,8.375
5,CN(C)c1nccc(NCc2cc(-c3cccs3)n[nH]2)n1,108.4
6,CC1(C)OCC2(CO1)CN(S(=O)(=O)c1ccc(Cl)s1)C2,-3.142
7,CCc1nc2n(n1)CC(NCCc1cccs1)CC2 (configuration not stated),-19.61
8,Cc1ccc(NC2CCN(C(=O)Cc3ccc(C#N)cc3)CC2)nn1,-2.358
9,CN(C)c1ncc(-c2ccc(F)cc2)c(C2CNCCO2)n1.Cl (configuration not stated),112.1
10,COCCN(C)CCN1CC2(CCN(C3CCCCC3)CC2)OC1=O,5.41
11,O=C(NC[C@H]1OC[C@@H](NC2COC2)[C@@H]1O)c1ccccc1,-18.77
12,Cn1cc(C(=O)N2CC[C@@]3(O)CCN(C(=O)C4CCC4)C[C@H]3C2)cn1,-11.15
13,COCCN(c1ccncc1)S(=O)(=O)c1cc(C)c(F)cc1F,-2.029
14,Cc1noc(C)c1-c1n[nH]c2c1CN(S(=O)(=O)c1cccnc1)CC2,2.189
15,NC(=O)c1cc2c(nc1-c1ccoc1)CCC2,-15.41
16,O=C1NCCN(C(=O)CCN2CCCO2)C1c1cccc(F)c1 (configuration not stated),-39.77
17,O=C(c1ccc(-n2cc(Br)cn2)cc1)N1CCN(c2cnccn2)CC1,12.88
18,CCCS(=O)(=O)NCCn1ccc(-c2cccs2)n1,29.12
19,CC(C)(C)c1nnc(CN2CCN(C(=O)N3CCCCC3)CC2)o1,1.432
20,CCCc1nnc(N2CCC(N3CCCCCC3)CC2)o1,12.1
21,CN(CC1CCCCO1)S(=O)(=O)c1cccc(C(=O)N2CCOCC2)c1 (configuration not stated),99.86
22,Cc1cc(N2CCN(C3CCSCC3)CC2)n2nc(C)c(C)c2n1,-17.53
23,COCCOC(=O)N1CCC(c2nccn2CC2CC2)CC1,0.7863
24,Cc1nnc2n1CCN(C(=O)c1cn(-c3ccccc3)nn1)C2,102.5
25,CCN1CC(C(=O)N2CCc3cc(C(=O)N(C)C)n(C)c3C2)CCC1=O (configuration not stated),22.54

row,Structure (SMILES),Percent Effect [%]
1,OC(CN1CCC(c2ccn[nH]2)CC1)c1cccc(C(F)(F)F)c1 (configuration not stated),117.8
2,COCCOCC(=O)Nc1cccc(CN(C)C(C)=O)c1,3.065
3,CN(C)C(CNC(=O)c1cc2c([nH]c1=O)CCCC2=O)c1ccsc1 (configuration not stated),7.24
4,CS(=O)(=O)NCCC(=O)N1CCC(Cc2ccc(CO)cc2)C1 (configuration not stated),5.18
5,COc1cc(-c2n[nH]c(CCN)n2)cc(OC)c1OC,136.2
6,Cc1occc1C(=O)N1CCC2(CC1)CC(c1cccnc1)C(=O)N2C (configuration not stated),-9.568
7,O=C(CCn1cncn1)NCCOc1cccc(Cl)c1,114.1
8,Cc1cnn(CCCNC(=O)NCCC(=O)Nc2ccccc2)c1,97.62
9,CC(C)N1CC(C(=O)N2CCc3c(nc(CC4CC4)[nH]c3=O)C2)CC1=O (configuration not stated),-6.23
10,O=C(O)CCC(=O)N1CCC(c2noc3cc(F)ccc23)CC1,117.2
11,Cc1cc(NC(=O)CN2CCc3cnc(C)nc3C2)on1,-3.742
12,Cc1noc(C)c1CN1CC2(CCN(C(=O)c3cc[nH]n3)C2)CC1=O (configuration not stated),-2.196
13,O=C(O)C(F)(F)F.c1cc(CN2CCO[C@H]3[C@H](OCC4CCOCC4)CC[C@@H]32)co1,111.9
14,Cc1ccc2c(c1)SCC(=O)N2CC(=O)N1CCCC1c1cc(C)no1 (configuration not stated),3.294
15,O=C(CN1CCC(c2cccc(F)c2)C1)NCC(F)(F)F (configuration not stated),-23.91
16,CN(C)c1ncncc1NC(=O)Cc1c[nH]c2ccc(F)cc12,-1.659
17,COC(=O)N1CCC(Nc2cccc(F)c2C#N)CC1,6.326
18,CC(=O)c1cccc(NS(=O)(=O)c2cc(C)c(C(=O)O)s2)c1,6.094
19,CCC(CC)c1cc(CNC(=O)N2CCOCC2CC)on1 (configuration not stated),8.113
20,CC(C)NC(=O)C1CCc2nnc(CNC(=O)c3cccnc3)n21 (configuration not stated),109.4
21,Cc1nccc(N2CCCC2CCNS(C)(=O)=O)n1 (configuration not stated),105.7
22,COCCOCC(=O)N1CCC2(CCCN(C3CCOCC3)C2=O)C1 (configuration not stated),121
23,CCc1ccc(CNC(=O)Nc2cc(C)on2)s1,-14.37
24,CCc1cnc2c(c1NCc1cccc(OC)c1)c(=O)n(C)c(=O)n2C,-3.77
25,Cc1noc(Cl)c1CCC(=O)N1CCc2sccc2C1,4.589

row,Structure (SMILES),Percent Effect [%]
1,CCc1nc(N)nc(NCCC(=O)NC2CCCCC2)c1C,10.22
2,CC(C)Oc1cccc(C(=O)C2CCCN(C(=O)c3ccccn3)C2)c1 (configuration not stated),-12.09
3,O=C(C1CCOCC1)N1C[C@H]2CCC[C@@]2(COCc2ccccn2)C1,98.54
4,CC1=Nc2c(c(O)nn2C2CCOCC2)C(c2cccnc2)S1 (configuration not stated),111.6
5,CCS(=O)(=O)N1CCC2(CC(=O)N(c3cccc(C)c3)C2)C1 (configuration not stated),-28.77
6,CCC(C#N)NC(=O)c1sccc1OC (configuration not stated),86.18
7,COc1ccccc1OC1CN(C(=O)C(c2ccccc2F)N(C)C)C1 (configuration not stated),10.69
8,CNC(=O)N1CCOCC1c1c(C)nn(C)c1C (configuration not stated),-10.34
9,O=C(c1ncoc1-c1ccco1)N(Cc1ccco1)CC1CCCO1 (configuration not stated),1.49
10,O=C(c1ccc[nH]1)N1CCc2nnc(Cn3cccc3)n2CC1,104.6
11,O=C(O)C(F)(F)F.O=C(O)C(F)(F)F.O=C(O)C(F)(F)F.c1ccc(Cn2cc3c(n2)C(CNCC2CCOCC2)OCC3)nc1 (configuration not stated),3.019
12,Cn1cc(CN2CCOC(c3cccc(-c4cccc(F)c4)n3)C2)cn1 (configuration not stated),143.3
13,O=C(CCN1CCCCCC1c1ccco1)N1CCOCC1 (configuration not stated),1.206
14,COCCOc1ccc(NC(=O)C2CC(=O)N(C(C)C)C2)cn1 (configuration not stated),102.1
15,O=C(NCC1CC1)C1=NOC2(CCN(S(=O)(=O)c3cccs3)C2)C1 (configuration not stated),6.398
16,O=C1CCC2(CCCN(c3ncc(F)cn3)CC2)N1Cc1ccccc1 (configuration not stated),-5.866
17,c1ccc(C[C@H]2[C@H](N3CCOCC3)CCN2Cc2cccnc2)cc1,-10.76
18,Cc1cnc(NC2CCN(CC(=O)Nc3ccccc3)CC2)nc1C,3.522
19,Cc1noc(C)c1-c1nc(C2CCCN(C(=O)CN)C2)ccc1CO (configuration not stated),107.5
20,CCc1cccc(OCCn2cccc(C#N)c2=O)c1,-12.24
21,Cc1nc(N(C)CCCc2nccn2C)c2nc(C)oc2n1,-2.669
22,O=C1CC2(CCN(c3nccc(-c4cc(C(=O)O)ccn4)n3)CC2)CN1,4.533
23,CC(Nc1cccc(CN2CCOC2=O)c1)C(=O)N1CCNC1=O (configuration not stated),-9.338
24,Nc1ncncc1-c1noc([C@@H]2CCCN2Cc2cccnc2)n1,-7.414
25,Cc1[nH]ccc1C(=O)N1CCN(C)C2(CCC(=O)N(C)CC2)C1 (configuration not stated),98.32

row,Structure (SMILES),Percent Effect [%]
1,CCOC(=O)C1(CCOC)CCCN(Cc2nccn2CC)C1 (configuration not stated),-2.653
2,O=C(NCc1ccco1)[C@@]12CCO[C@@H]1CCN(Cc1ccccn1)C2.O=C(O)C(F)(F)F.O=C(O)C(F)(F)F,-8.079
3,Nc1nc(CN2CCN(c3nccs3)CC2)cs1,-10.1
4,O=C(NCCOc1ncc(Cl)cc1Cl)c1cccnc1,0.5232
5,CN(C)c1ccc(C(=O)N2CCCN(Cc3cscn3)CC2)nn1,113.8
6,CNC(=O)[C@@H]1C[C@H]2CN(C(=O)c3ccco3)C[C@H]2N1C(C)C.O=C(O)C(F)(F)F,99.89
7,O=C(C1CC1)N1CCCCCC1C1CCN(c2ncccn2)CC1 (configuration not stated),-21.65
8,CC(C)(C)C(=O)N1CCCN(c2ncnc3nc(N)ccc23)CC1,6.072
9,Cc1ccccc1CC1(CO)CCCN(c2ncccc2C#N)C1 (configuration not stated),0.9317
10,CN(C1CCCCC1)S(=O)(=O)N1CCN(Cc2ccco2)CC1,20.54
11,O=S(=O)(NCCc1ccccc1F)N1CCOCC1,104.5
12,O=C(Nc1cccc(CN2CCOC2=O)c1)N1CCSCC1,46.29
13,Cc1cccc(CN(Cc2ccccc2)Cc2nccs2)n1,-3.089
14,COCc1cccc(CNC(=O)c2c(C)noc2C(C)C)c1,76.98
15,N#CCCN(CC1CCOC1)Cn1ccc(-c2ccccc2)n1 (configuration not stated),-2.845
16,O=C(Nc1ccc(CC(=O)N2CCSCC2)cc1)NC1CC1,1.128
17,Cc1cc(-c2cnc(NCc3ccccn3)nc2C(C)C)on1,93.57
18,Cc1oncc1C(=O)N1CCC(O)(CN2CCOCC2)C(C)(C)C1 (configuration not stated),29.5
19,CCc1[nH]ncc1C(=O)N1CCN(c2nc(C)cc(OC)n2)CC1,-4.996
20,CCC(C)CNCC1(S(C)(=O)=O)CCOCC1 (configuration not stated),-24.39
21,COCCCC1(C(=O)O)CCCN(Cc2cc3c(cc2C)OCCO3)C1 (configuration not stated),-2.058
22,c1ccc(OCc2noc(CN3CCN(C4CCCC4)CC3)n2)cc1,4.136

# Source: ChEMBL document CHEMBL3988442, “University of Dundee, Small-Polar-MMV Screening Library” (2021)
